These results are taken from PubChem BioAssay (Tox21).

Assay [1] addresses Aromatase (Homo sapiens) (UniProt P11511). Description: qHTS assay to identify aromatase inhibitors (AID 743083; active = well fitted curve in the direction sought with a large enough effect in the repeat runs; an effect the other way counts as inactive or inconclusive; also: nearly all actives have a fitted effect of over 55% in size; also: potency is read from the fitted curve at half-maximal effect).
Assay [2] has as its target Aryl hydrocarbon receptor (Homo sapiens) (UniProt P35869). Briefly: qHTS assay to identify small molecule that activate the aryl hydrocarbon receptor (AhR) signaling pathway (AID 743085; active = well fitted curve in the direction sought with a large enough effect in the repeat runs; an effect the other way counts as inactive or inconclusive;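 also: HG2L7.5c1 human HepG2 liver cells with stably integrated DRE-driven firefly reporter; nearly all actives have a fitted effect of over 15% in size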). In a few lines: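 Cell line HG2L7.5c1 (human hepatoma, 20× DRE-luc). Plated, 5 h 37C, compound/DMSO added, 24 h 37C. CellTiter-Fluor 30 min 37C → fluorescence; then ONE-Glo 30 min RT → luminescence.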

Assay [3] can be described thus: qHTS assay to identify small molecule agonists of H2AX (AID 1224845; active = well fitted activation curve with a large enough effect in the signal ratio in the repeat runs, not every such curve was filed as active; the % refers to the signal ratio; also: potency is read from the fitted curve at half-maximal effect). In a few lines: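 Wild-type CHO-K1 cells, plated overnight, exposed 3hr at 37C to 15 concentrations (0.76% DMSO final). Lysed, then HTRF anti-pH2AX (S139) cryptate and anti-H2AX-d2 antibodies, 24 hr room temperature; 665/620 nm emission read.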
Assay [4] in a line: Caspase-3/7 induction in HepG2 cells by small molecules, qHTS assay (AID 1346978; active = well fitted curve in the direction sought with a large enough effect in the repeat runs; an effect the other way counts as inactive or inconclusive; also: nearly all actives have a fitted effect of over 15% in size; also: potency is read from the fitted curve at half-maximal effect). The method in brief:
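Wild-type HepG2 cells, 2,000/well, settled 5 hr at 37 C and 5% CO2, then compound-treated for 17 hr; caspase-3/7 activity read by luminescent Caspase-Glo 3/7 after 30 min at room temperature.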

The target of assay [5] is Acetylcholinesterase (Homo sapiens) (UniProt P22303). Briefly: Acetylcholinesterase (AChE) small molecule antagonists: colormetric cell-based qHTS assay (AID 1347395). Also: nearly all actives have a fitted effect of over 30% in size. The method in brief:
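Colorimetric read-out: DTNB detects thiocholine released when cellular AChE in SH-SY5Y cells hydrolyses acetylthiocholine. Cells attached overnight, received compound for 30 min at 37 C, then substrate mix for 90 min at 37 C.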

Assay [6] has the same target. Description: Acetylcholinesterase (AChE) small molecule antagonists: enzyme-based qHTS assay (AID 1347397). Also: nearly all actives have a fitted effect of over 55% in size. The note with it: Potency: AChE enzyme activity inhibition; outcome: AChE enzyme activity inhibition. In a few lines:
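Recombinant human AChE (50 mU/mL) preincubated with compound 30 min at room temperature; acetylthiocholine plus DTNB then added, and thiocholine formation read colorimetrically after 10 min at room temperature. DMSO served as vehicle control.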

For assay [7] the target is unchanged. Description: Acetylcholinesterase (AChE) small molecule antagonists: fluorescence cell-based qHTS assay (AID 1347398). Also: nearly all actives have a fitted effect of over 50% in size. The note with it: Potency: AChE activity; outcome: AChE activity. In a few lines: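 SH-SY5Y cells (2000/well), attached overnight, incubated with compound 30 min at 37 C. Acetylthiocholine plus Thiolite Green then added for 40 min at room temperature. Thiocholine fluorescence (Ex/Em 490/520 nm) reports cellular AChE activity.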

Assay [8] has the same target. Description: Acetylcholinesterase (AChE) small molecule antagonists: enzyme-based qHTS assay with human liver microsomes (AID 1347399). Also: nearly all actives have a fitted effect of over 60% in size. Also: potency is read from the fitted curve at half-maximal effect. The note with it: Potency: qHTS inhibition; outcome: qHTS inhibition. The method in brief: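 Recombinant human AChE (50 mU/mL in the enzyme mix) and human liver microsomes (0.25 mg/mL final) were preincubated with compound and NADPH (0.25 mg/mL final) for 30 min at 37 C. Acetylthiocholine/DTNB was then added; thiocholine was read colorimetrically after 10 min at room temperature.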

Assay [9] can be described thus: qHTS assay for small molecule agonists of the p53 signaling pathway (AID 651631). Also: nearly all actives have a fitted effect of over 15% in size. Also: potency is read from the fitted curve at half-maximal effect. The method in brief:
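Read-out is beta-lactamase FRET fluorescence measured 2 h after substrate addition at room temperature, in HCT-116 cells with a p53 response element-driven reporter exposed to compounds for 16 h at 37 °C.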

Assay [10] in a line: qHTS assay to identify small molecule agonists of the estrogen related receptor (ERR) signaling pathway from Tox21 library (AID 1224849). Also: nearly all actives have a fitted effect of over 15% in size. The note with it: ERR reporter cell line, ONE-Glo luciferase, 18 h; at 92.4 µM (top of the series) unless noted. In a few lines:
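Six hours post-seeding at 37 C/5% CO2, ERR cells receive DMSO-solubilised compounds; after 18 h at 37 C, ONE-Glo reagent is applied and luminescence recorded.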

Assay [11] can be described thus: qHTS assay to identify small molecule HDAC inhibitors (AID 1259364; active = well fitted curve in the direction sought with a large enough effect in the repeat runs; an effect the other way counts as inactive or inconclusive;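 also: wild-type HCT-116 cells with endogenous class I/II HDAC activity; top concentration of the series differs between compounds; nearly all actives have a fitted effect of over 45% in size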). The method in brief: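 Relative class I and II HDAC activity is taken from the luminogenic signal in HCT-116 cells, with compound exposure 2 hr and reagent development 30 min at room temperature.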
Assay [12] can be described thus: qHTS assay to identify small molecule agonists of the sonic hedgehog signaling (Shh) pathway (AID 1259368). In a few lines:
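Mouse fibroblast (NIH/3T3) reporter cells with stably integrated Gli1-Luc were treated 24 hr with compound; firefly luciferase luminescence served as the read-out.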

Assay [13] can be described thus: Caspase-3/7 induction in CHO-K1 cells by small molecules, qHTS assay (AID 1346980; active = well fitted curve in the direction sought with a large enough effect in the repeat runs; an effect the other way counts as inactive or inconclusive; also: nearly all actives have a fitted effect of over 15% in size). In a few lines: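 Wild-type CHO-K1 cells exposed to compounds for 17hr at 37 C, 5% CO2. Caspase-3/7 activity then measured by Caspase-Glo 3/7 luminescence after 30min at room temperature.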
The nature of assay [14]: qHTS assay to identify small molecule antagonists of the retinoic acid receptor (RAR) signaling pathway (AID 1159552; active = well fitted curve in the direction sought with a large enough effect in the repeat runs; an effect the other way counts as inactive or inconclusive; also: nearly all actives have a fitted effect of over 50% in size; also: potency is read from the fitted curve at half-maximal effect). The method in brief: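 Cells of the C3RL4 line were seeded, incubated overnight, then dosed with compounds in DMSO followed immediately by retinol (1 uM final). Six hours later luciferase detection reagent went in; signal was measured after 30 min at RT.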

“And” between values parts separate entries of the source, which are not always exact repeats. Identical values can stand only once. Values without a mark were called inactive. Results filed as inconclusive are left out. The source made the active and inactive calls. Unless noted, calls follow the shape of the full dose curve.
% is scaled to controls: 0 for no effect and ±100 for the full control effect.

Sequence of Aryl hydrocarbon receptor (Homo sapiens) (P35869 whole entry, looked up): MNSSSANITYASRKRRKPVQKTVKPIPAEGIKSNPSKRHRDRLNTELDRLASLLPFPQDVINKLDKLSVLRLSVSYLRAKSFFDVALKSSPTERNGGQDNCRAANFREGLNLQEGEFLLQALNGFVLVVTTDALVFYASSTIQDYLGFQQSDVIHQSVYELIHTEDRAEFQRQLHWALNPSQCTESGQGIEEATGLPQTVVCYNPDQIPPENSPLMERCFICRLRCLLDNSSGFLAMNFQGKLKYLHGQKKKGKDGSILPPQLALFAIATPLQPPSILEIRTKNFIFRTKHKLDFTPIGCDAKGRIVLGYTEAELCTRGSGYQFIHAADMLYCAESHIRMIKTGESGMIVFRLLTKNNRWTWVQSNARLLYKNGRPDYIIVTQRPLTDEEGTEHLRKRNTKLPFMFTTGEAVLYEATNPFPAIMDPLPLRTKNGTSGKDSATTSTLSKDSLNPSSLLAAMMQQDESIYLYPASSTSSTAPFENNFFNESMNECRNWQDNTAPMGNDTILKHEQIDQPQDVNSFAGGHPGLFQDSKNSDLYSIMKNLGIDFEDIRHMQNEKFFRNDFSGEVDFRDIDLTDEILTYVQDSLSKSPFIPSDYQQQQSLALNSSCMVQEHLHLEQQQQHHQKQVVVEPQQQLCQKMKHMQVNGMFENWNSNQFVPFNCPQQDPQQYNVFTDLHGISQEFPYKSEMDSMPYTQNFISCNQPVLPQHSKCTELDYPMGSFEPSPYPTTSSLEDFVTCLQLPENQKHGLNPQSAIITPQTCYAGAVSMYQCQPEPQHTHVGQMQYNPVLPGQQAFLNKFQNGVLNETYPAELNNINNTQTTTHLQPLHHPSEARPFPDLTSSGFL
Sequence of Aromatase (Homo sapiens) (P11511 whole entry, looked up): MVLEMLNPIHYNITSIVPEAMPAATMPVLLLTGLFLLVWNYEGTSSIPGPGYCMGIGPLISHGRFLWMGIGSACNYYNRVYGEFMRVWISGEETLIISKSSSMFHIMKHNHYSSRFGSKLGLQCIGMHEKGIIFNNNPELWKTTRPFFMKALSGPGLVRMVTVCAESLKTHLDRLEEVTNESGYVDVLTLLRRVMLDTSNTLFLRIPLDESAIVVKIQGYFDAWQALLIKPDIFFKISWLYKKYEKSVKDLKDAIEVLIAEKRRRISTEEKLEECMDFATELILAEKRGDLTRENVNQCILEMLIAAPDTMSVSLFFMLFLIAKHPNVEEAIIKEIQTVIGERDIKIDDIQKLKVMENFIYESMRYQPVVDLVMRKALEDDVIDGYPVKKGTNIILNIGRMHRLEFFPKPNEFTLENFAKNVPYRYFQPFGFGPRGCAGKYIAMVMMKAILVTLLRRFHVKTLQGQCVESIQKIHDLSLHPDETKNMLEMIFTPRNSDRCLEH
Sequence of Acetylcholinesterase (Homo sapiens) (P22303 whole entry, looked up): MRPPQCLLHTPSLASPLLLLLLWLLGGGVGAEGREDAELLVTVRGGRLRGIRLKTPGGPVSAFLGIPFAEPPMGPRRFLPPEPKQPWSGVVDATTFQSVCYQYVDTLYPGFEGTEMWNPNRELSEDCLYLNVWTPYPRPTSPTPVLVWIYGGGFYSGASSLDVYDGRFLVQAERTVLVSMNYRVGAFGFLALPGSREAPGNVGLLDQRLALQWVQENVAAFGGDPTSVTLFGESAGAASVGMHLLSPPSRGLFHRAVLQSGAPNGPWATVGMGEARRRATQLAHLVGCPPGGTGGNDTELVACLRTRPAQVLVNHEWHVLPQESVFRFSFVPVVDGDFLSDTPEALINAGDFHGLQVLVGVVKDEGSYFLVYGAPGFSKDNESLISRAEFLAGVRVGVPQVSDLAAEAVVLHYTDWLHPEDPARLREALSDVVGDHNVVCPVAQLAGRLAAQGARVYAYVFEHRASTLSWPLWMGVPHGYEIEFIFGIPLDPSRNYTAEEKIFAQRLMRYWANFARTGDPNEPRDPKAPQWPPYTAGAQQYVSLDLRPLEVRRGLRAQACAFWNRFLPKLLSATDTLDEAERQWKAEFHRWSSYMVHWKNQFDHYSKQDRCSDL

Turning to `CC(C)(C)c1cc(C(C)(C)C)c(O)c(C(C)(C)C)c1`, the Potency entry in assay [1], in assay [2], in [4], in assay [5], in [6] and in assay [7] was “inactive” each time. For the same compound, the Potency result in assay [8] is “inactive”. Moreover, in assay [3], the Potency is 101 µM (active).

Regarding `CN1CSC(=S)N(C)C1`, the Potency entry in assay [9], in assay [2], in assay [5], in assay [6], in [7] and in assay [8] was “inactive” each time. Also, the Potency is 4.83 µM (active) and 3.85 µM (active) in assay [1]; 4.48 µM (active) in assay [3]; 7.66 µM (active) in [4]. The activity change, positive = activation in assay [10] is -78.8% and -76.3%. The result in assay [11], in assay [12] and in [13] was inactive.

Consider `Cc1ccc(N(SC(F)(Cl)Cl)S(=O)(=O)N(C)C)cc1`, for which the Potency in [9] is 6.11 µM (active); in assay [1], 3.86 µM (active); in assay [14], 13.7 µM (active); in assay [8] it was 71 µM (active). Further, the Potency result in assay [2], in assay [3], in [4] and in [5] was “inactive” each time. Besides, the activity change, positive = activation in [10] was -74.2%. In addition, the call in [11], in assay [12] and in assay [13] was inactive.

On to `COCCOC(=O)c1ccccc1C(=O)OCCOC`, for which the Potency result in assay [9], in assay [1], in assay [2], in assay [14], in assay [4] and in [5] was “inactive” in each case. Moreover, the Potency entry in assay [6], in assay [7] and in assay [8] was “inactive” each time.

As for `O=C(O)C(c1ccc(Cl)cc1)c1ccc(Cl)cc1`, the Potency result in [1], in assay [2], in assay [4], in assay [5], in [6] and in [7] was “inactive” in each case. Further, the Potency entry in [8] was “inactive”.

Take `c1ccncc1`: the Potency result in assay [9], in assay [1], in [2] and in assay [4] was “inactive” throughout. Also, the compound was classed as inactive in [5], in assay [6], in assay [7] and in assay [8].

Regarding `CCN(CC)C(=O)Cl`, the Potency entry in assay [3], in assay [4], in [5], in assay [6], in assay [7] and in assay [8] was “inactive” each time. Also, the activity change, positive = activation in [10] was -1.51%. The result in assay [11], in assay [12] and in assay [13] was inactive.

For the compound `Cc1cccc([N+](=O)[O-])c1C`, the Potency entry in [9], in [1], in assay [2], in assay [14], in assay [3] and in assay [4] was “inactive” throughout. Further, the Potency result in [5], in [6], in assay [7] and in assay [8] was “inactive” throughout.

In the case of `O=[N+]([O-])c1ccc2ncccc2c1`, the Potency entry in assay [14], in assay [5], in assay [6], in assay [7] and in assay [8] was “inactive” in each case.

Consider `O=[N+]([O-])c1cccc(Cl)c1Cl`, for which the Potency entry in [2], in [14], in assay [5], in assay [6], in [7] and in assay [8] was “inactive” each time.

Regarding `Nc1ccc(Cl)cc1Cl`, the Potency result in [9], in [14], in [3], in assay [4], in assay [5] and in assay [6] was “inactive” each time. The Potency entry in assay [7] and in assay [8] was “inactive” throughout. Besides, the activity change, positive = activation in assay [10] is -4.05%.

As to `CC(C)(C)OCC1CO1` (centres undefined), the Potency result in assay [9], in [1], in assay [14], in assay [5], in assay [6] and in [7] was “inactive” each time. In addition, in assay [8], the Potency entry was “inactive”.
